Activity calls are given as the source filed them. Calls follow the shape of the dose curve; as a rule, active = well fitted activation curve with a large enough effect; inconclusive = small, poorly fitted or top-dose-only effect; inactive = flat fitted curve, though single readings scatter.
Assay: Cellular Toxicity (caspase-3) SHSY5Y (AID 657)
Conditions: SH-SY5Y caspase-3 activation; series mostly up to 91.7 µM; caspase-3 activation: at the top concentration
From the text: NIH Chemical Genomics Center [NCGC]
NIH Molecular Libraries Screening Centers Network [MLSCN]
National Institutes of Environmental Health Sciences [NIEHS]
National Toxicology Program [NTP]
We have developed a 1536-well cell-based assay for quantitative high throughput screening (qHTS) against a number of cell lines to determine in vitro caspase 3/7 activity of small molecules. This particular assay uses the SH-SY5Y cell line which is derived from human neuroblastoma.
NCGC Assay Protocol Summary:
The Caspase-Glo 3/7 assay (Promega) is a homogeneous method to measure caspase-3 and caspase-7 activities in cultured cells. The quantitation of caspase 3/7 activity is based on the cleavage of a peptide-aminoluciferin substrate. After caspase cleaves the substrate the free aminoluciferin is liberated and serves as the substrate of luciferase, which generates the light. The luminescent signal is proportional to the amount of caspase 3/7 activity present.
Using the Caspase-Glo 3/7 assay, the amount of caspase 3/7 activity was measured in the SH-SY5Y cell line with complete culture medium following compound treatment for 16 hours. The assay was performed in opaque white 1536-well plates. In the screen, staurosporine and doxorubicin were used as positive controls. Library compounds were measured for their ability to cause the activation of caspase 3/7 in the cell line, as reflected by an increase in luminescence signal, in a concentration-dependent manner. Data were normalized to the controls for basal activity (DMSO only) and 100% stimulation (10 uM staurosporine). AC50 values were determined from concentration-response data modeled with the standard Hill equation.
qHTS protocol for caspase 3/7 assay in SH-SY5Y cells
[Step] [Parameter] [Value] [Description]
1. Reagent; 5 uL; 1500 SH-SY5Y cells/well
2. Time; 5 hr; 37 °C incubation
4. Controls; 23 nL; doxorubicin 7 pM to 100 uM & staurosporine 1.4 pM to 20 uM
5. Time; 16 hr; 37 °C incubation
6. Reagent; 5 uL; Caspase-Glo 3/7 reagent
7. Time; 1 hr; Room Temperature
8. Detection; Luminescence; Viewlux plate reader
Keywords: caspase 3/7, apoptosis, SH-SY5Y cell line, luminescence, NTPHTS, NTPHTS_NCGC, NIEHS, EPA, DSSTox, MLSMR, MLSCN, NIH Roadmap, qHTS, NCGC
Potency is read from the fitted curve at half-maximal effect.

| Structure (SMILES) | caspase-3 activation | Potency |
| --- | --- | --- |
| CCCCCC/C(C=O)=C\c1ccccc1 | -0.0375% (inactive) |  |
| O=[N+]([O-])c1cc([N+](=O)[O-])c2ccc(S(=O)(=O)O)cc2c1O | 2.44% (inactive) |  |
| Cc1cc(Nc2ccc(O)cc2)ccc1N | 13.5% (inactive) |  |
| Nc1ccc2cc3ccccc3cc2c1 | -1.6% (inactive) |  |
| O=C=Nc1ccc(Cc2ccc(N=C=O)cc2)cc1 | -1.59% (inactive) |  |
| c1ccc2c(c1)ccc1cc3c(ccc4ccccc43)cc12 | -1.49% (inactive) |  |
| c1ccc2c(c1)-c1cccc3c1c-2cc1ccccc13 | -1.49% (inactive) |  |
| ClC1=C(Cl)C(Cl)(Cl)C(Cl)=C1Cl | 1.78% (inactive) |  |
| CN1[C@H]2CC(OC(=O)[C@H](CO)c3ccccc3)C[C@H]1[C@H]1O[C@H]12 (stereo not given in full) |  | inactive |
| O=C(/C=C/c1ccc(O)c(O)c1)OC1C[C@](O)(C(=O)O)C[C@@H](O)[C@H]1O (stereo not given in full) |  | inactive |
| O=Cc1ccc(Cl)c(Cl)c1 | 0.849% (inactive) |  |
| CNc1ccc(O)cc1 | -9.17% (inactive) |  |
| CC/C(=C(\c1ccccc1)c1ccc(OCCN(C)C)cc1)c1ccc(O)cc1 | 7.36% (inactive) |  |
| C/C=C1\C(=O)C[C@H]2[C@@H]3CCC4=CC(=O)CC[C@]4(C)[C@H]3CC[C@]12C | 3.56% (inactive) |  |
| CN(C)c1ccc(C2(c3ccc(N(C)C)cc3)OC(=O)c3cc(N(C)C)ccc32)cc1 | 0.594% (inactive) |  |
| Cc1ccc(S(=O)(=O)Oc2ccc(N=Nc3ccc(-c4ccc(N=Nc5c(O)ccc6cc(S(=O)(=O)O)cc(S(=O)(=O)O)c56)c(C)c4)cc3C)cc2)cc1 | -2.09% (inactive) |  |
| CO[C@H]1/C=C/O[C@@]2(C)Oc3c(C)c(O)c4c(O)c(c5c(c4c3C2=O)NC2(CCN(CC(C)C)CC2)N=5)=NC(=O)/C(C)=C\C=C\[C@H](C)[C@H](O)[C@@H](C)[C@@H](O)[C@@H](C)[C@H](OC(C)=O)[C@@H]1C | 2.1% (inactive) |  |
| Cc1cccc(O)c1C | -2% (inactive) |  |
| C=CC(=O)OCC(CO)(COC(=O)C=C)COC(=O)C=C |  | 2.51 µM (active) |
| CC(=O)Nc1ccc(C(=O)CCl)cc1 | -10.8% (inactive) |  |
| C=C(C)c1ccccc1 | 3.45% (inactive) |  |
| Oc1ccc2cc(SSc3ccc4cc(O)ccc4c3)ccc2c1 | -8.41% (inactive) |  |
| CCC(C)Nc1ccc(NC(C)CC)cc1 (stereo not given) | -11.1% (inactive) |  |
| O=C(OCC(COC(=O)c1ccccc1)(COC(=O)c1ccccc1)COC(=O)c1ccccc1)c1ccccc1 | 0.419% (inactive) |  |
| O=C1OC2(c3cc(Br)c(O)c(Br)c3Oc3c2cc(Br)c(O)c3Br)c2c(Cl)c(Cl)c(Cl)c(Cl)c21 | -0.51% (inactive) |  |

From PubChem BioAssay (NCATS)
